In the supplement of paper PMC10849652:
Of roughly 8,800 targets only a part is listed; those with a hit were picked by preference. About 0.5% of all pairs of compound and target were hits.

Compound: C1=CC(=CC=C1C2=NC3=C(N2)C=C(C=C3)C(=O)N)OC4=CC=C(C=C4)Cl
Test: log2 fold change, soluble protein after heating vs DMSO (PISA); higher = thermal stabilisation; K562 lysate, 10 uM; active = over 0.2 and 3.5 SD of the protein, either way, in both replicates (recomputed)
Outline: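 K562 pellets were dounce-homogenised in PBS pH 7.4 with 1 mM MgCl2, and the crude extract at 1 mg/mL protein was treated with 10 μM compound for 30 min. Aliquots were heated for 3 min across 48°C-58°C, pooled, and brought to 0.5% NP-40 at 4°C; soluble protein was the supernatant after 21,000xg for 90 min. Soluble protein was quantified by TMTpro 16plex LC-MS/MS with channel sums equalised, and reported as log2 fold change in thermal stability against DMSO controls, with values from duplicates.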

Chain of UniProt O95297 (O95297 whole entry, looked up): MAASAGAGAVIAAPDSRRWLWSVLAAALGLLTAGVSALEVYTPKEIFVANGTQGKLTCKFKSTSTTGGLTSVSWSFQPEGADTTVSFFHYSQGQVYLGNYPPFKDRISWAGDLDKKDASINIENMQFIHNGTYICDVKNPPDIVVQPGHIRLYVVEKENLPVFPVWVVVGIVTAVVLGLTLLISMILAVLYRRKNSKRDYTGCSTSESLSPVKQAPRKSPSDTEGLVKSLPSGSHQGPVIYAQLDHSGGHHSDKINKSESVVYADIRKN
Chain of UniProt Q8NF37 (Q8NF37 whole entry, looked up): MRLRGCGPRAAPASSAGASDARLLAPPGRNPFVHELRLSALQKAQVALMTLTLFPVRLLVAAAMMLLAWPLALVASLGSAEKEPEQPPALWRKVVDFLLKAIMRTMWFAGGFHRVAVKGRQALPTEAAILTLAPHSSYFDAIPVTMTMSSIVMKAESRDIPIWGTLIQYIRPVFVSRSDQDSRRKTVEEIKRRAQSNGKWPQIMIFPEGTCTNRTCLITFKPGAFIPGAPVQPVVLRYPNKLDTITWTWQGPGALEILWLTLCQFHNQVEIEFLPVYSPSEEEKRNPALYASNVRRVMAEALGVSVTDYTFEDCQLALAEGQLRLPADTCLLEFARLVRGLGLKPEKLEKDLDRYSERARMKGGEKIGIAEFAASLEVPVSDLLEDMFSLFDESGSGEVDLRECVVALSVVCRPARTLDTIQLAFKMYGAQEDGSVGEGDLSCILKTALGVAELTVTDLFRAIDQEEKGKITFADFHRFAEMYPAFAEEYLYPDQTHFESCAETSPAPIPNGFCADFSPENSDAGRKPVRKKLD
Chain of UniProt Q9Y6R4 (Q9Y6R4 whole entry, looked up): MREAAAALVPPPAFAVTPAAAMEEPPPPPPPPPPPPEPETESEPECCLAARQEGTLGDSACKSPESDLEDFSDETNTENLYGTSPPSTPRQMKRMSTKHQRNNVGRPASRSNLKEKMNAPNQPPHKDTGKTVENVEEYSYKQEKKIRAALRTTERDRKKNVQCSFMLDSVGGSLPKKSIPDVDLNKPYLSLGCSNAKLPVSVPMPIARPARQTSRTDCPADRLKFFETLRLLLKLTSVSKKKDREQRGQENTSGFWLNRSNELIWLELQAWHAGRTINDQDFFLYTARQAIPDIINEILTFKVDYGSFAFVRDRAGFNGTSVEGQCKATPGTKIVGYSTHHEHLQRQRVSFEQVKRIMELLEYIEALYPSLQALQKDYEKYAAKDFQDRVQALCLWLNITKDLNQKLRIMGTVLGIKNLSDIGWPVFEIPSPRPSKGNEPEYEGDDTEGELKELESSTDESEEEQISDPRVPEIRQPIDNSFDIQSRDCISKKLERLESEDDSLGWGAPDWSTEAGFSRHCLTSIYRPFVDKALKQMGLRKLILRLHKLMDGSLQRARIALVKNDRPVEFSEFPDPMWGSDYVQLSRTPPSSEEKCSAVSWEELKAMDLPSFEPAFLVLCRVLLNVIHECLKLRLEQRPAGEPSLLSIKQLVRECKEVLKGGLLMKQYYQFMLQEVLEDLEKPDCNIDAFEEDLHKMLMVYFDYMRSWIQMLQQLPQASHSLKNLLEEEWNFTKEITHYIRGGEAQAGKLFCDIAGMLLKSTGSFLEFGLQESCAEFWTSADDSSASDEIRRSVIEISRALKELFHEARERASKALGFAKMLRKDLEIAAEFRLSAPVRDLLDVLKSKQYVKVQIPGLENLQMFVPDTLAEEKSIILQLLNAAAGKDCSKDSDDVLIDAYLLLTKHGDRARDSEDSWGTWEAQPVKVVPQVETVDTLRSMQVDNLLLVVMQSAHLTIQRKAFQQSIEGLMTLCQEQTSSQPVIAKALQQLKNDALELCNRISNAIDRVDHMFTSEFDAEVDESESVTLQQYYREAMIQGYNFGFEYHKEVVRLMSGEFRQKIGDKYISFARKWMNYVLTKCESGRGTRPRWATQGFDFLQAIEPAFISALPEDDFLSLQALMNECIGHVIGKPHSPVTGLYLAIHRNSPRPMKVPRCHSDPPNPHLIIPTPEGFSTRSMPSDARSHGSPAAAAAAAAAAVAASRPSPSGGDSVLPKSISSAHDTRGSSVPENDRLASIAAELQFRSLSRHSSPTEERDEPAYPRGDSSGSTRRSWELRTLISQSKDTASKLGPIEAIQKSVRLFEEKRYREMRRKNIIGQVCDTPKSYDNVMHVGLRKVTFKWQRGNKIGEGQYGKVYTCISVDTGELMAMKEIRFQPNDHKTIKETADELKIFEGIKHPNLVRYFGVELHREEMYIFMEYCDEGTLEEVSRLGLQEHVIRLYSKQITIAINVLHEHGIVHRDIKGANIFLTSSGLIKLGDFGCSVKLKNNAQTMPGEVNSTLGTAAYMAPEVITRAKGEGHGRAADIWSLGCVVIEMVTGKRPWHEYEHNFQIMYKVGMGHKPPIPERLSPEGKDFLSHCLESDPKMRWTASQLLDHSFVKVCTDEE
Chain of UniProt Q16644 (Q16644 whole entry, looked up): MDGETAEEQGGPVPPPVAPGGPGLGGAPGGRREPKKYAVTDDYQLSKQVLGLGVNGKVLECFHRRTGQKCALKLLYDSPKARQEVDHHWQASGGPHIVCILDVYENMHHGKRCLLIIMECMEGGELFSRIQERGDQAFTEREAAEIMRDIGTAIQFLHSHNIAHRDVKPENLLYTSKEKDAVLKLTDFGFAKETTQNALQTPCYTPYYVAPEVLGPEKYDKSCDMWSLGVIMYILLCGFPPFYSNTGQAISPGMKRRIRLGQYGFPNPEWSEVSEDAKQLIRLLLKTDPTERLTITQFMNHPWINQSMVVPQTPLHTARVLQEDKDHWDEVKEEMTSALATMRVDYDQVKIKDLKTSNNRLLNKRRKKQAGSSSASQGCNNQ
Chain of UniProt Q99797 (Q99797 whole entry, looked up): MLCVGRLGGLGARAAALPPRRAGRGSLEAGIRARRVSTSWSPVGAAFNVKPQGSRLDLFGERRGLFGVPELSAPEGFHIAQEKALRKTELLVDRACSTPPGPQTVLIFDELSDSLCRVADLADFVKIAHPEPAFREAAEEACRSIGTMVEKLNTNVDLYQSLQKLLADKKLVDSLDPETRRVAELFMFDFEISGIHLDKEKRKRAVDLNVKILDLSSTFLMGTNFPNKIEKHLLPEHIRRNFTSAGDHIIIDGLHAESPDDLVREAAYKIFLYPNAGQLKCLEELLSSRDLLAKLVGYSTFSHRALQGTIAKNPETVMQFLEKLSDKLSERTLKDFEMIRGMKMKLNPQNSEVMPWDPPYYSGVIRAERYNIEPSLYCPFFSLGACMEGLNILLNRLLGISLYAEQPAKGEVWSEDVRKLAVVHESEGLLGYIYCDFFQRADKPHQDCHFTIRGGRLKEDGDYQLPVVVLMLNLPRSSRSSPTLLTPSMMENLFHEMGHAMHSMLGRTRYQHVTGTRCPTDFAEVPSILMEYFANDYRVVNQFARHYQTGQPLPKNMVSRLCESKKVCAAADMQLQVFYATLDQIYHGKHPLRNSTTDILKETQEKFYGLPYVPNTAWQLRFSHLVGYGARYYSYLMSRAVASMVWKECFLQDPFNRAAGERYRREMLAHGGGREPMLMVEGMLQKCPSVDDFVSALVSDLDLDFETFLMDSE
Chain of UniProt Q14657 (Q14657 whole entry, looked up): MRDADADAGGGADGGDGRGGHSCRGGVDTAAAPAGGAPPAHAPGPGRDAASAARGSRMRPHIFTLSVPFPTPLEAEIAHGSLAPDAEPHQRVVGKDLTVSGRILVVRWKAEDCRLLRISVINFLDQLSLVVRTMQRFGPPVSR
Chain of UniProt Q68D91 (Q68D91 whole entry, looked up): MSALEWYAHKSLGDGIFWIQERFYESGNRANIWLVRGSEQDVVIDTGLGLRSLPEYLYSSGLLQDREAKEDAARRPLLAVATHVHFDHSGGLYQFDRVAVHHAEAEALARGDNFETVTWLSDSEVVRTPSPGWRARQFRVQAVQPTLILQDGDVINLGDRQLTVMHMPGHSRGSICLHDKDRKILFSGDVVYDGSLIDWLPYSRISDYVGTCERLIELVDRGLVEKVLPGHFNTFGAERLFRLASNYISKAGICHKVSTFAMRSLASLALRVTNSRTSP
Chain of UniProt Q92615 (Q92615 whole entry, looked up): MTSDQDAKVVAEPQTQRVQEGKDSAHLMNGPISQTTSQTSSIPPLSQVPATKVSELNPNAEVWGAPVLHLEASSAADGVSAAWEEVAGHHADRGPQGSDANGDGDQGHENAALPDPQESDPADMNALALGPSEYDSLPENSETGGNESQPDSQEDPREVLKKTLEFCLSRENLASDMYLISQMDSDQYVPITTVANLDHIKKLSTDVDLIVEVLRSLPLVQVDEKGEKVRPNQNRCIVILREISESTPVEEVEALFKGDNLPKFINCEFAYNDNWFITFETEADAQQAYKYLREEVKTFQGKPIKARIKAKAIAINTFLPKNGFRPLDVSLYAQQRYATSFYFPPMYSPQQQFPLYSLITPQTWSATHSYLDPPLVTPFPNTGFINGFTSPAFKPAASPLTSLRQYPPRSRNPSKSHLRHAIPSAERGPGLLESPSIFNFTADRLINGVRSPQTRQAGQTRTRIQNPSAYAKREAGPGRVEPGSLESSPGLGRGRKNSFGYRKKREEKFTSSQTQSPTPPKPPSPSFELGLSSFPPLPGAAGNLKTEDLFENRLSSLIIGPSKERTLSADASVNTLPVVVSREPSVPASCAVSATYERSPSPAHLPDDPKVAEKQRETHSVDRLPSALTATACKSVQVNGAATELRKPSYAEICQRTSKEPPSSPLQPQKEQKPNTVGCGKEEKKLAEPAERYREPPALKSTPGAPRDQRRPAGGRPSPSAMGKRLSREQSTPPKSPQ
Chain of UniProt O95777 (O95777 whole entry, looked up): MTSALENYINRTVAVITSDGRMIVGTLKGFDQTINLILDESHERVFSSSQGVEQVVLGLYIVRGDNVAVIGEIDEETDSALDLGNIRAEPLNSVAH

log2 fold change, inactive:
KIF4A (UniProt O95239) -0.042
MBLAC2 (UniProt Q68D91) 0.01
MAP2K1 (UniProt Q02750) -0.026
MIPEP (UniProt Q99797) 0.005
LARS (UniProt Q9P2J5) -0.024
LSM8 (UniProt O95777) -0.003
MAP2K7 isoform 4 (UniProt O14733) 0.037
MAPKAPK3 (UniProt Q16644) 0.042
LARP4B (UniProt Q92615) -0.027
MAPK6 (UniProt Q16659) 0.019
MAP11 (UniProt Q8WVR3) -0.009
MICB, A0A140T979 -0.029
LPCAT1 (UniProt Q8NF37) -0.057
METTL7A (UniProt Q9H8H3) 0.183
MAP4K4 isoform 3 (UniProt O95819) 0.099
LLGL1 (UniProt Q15334) 0.021
MAP3K4 (UniProt Q9Y6R4) -0.026
KIF14 (UniProt Q15058) 0.016
LAGE3 (UniProt Q14657) 0.074
KMT2A isoform 3 (UniProt Q03164) 0.041
LUZP1 (UniProt Q86V48) -0.033
MRPL15 (UniProt Q9P015) 0.051
MPZL1 (UniProt O95297) -0.036
